Bioassay records from PubChem.
KDM5B inhibitor: Primary screen for KDM5B Histone Demethylases FDH-coupled qHTS; actives 2.6% (n = 220,000); Lysine-specific demethylase 5B (Homo sapiens), Q9UGL1; AID 1347165, 2019; Potency, µM (highest dose often 57.7 µM), actives largely listed as inhibitors; KDM5B demethylase, FDH-coupled NADH fluorescence (FDH is formaldehyde dehydrogenase); further: nearly all actives have a fitted effect of over 70% in size
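KDM5BΔAP (200 nM final) in 50 mM HEPES pH 7.5, 0.01% Tween-20 was preincubated 10 min at RT with compound over a concentration range. Substrate mix (H3K4me3 12.5 µM, α-KG 25 µM, Fe²⁺, ascorbate, NAD⁺, FDH) was added, and NADH fluorescence change over 30 min gave dose-response curves.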
IP6K1 inhibitor: Primary qHTS assay for small molecule inhibitors of Inositol hexaphosphate kinase 1 (IP6K1); IP6K1 kinase, ADP-Glo luminescence, 2 h; hits give low values; activity change, % (series mostly up to about 58 µM); actives 0.81% (n = 140,000); AID 1645851, 2021; in the data active means activity change below about -25%
Target sequence (Q92551 whole entry, looked up): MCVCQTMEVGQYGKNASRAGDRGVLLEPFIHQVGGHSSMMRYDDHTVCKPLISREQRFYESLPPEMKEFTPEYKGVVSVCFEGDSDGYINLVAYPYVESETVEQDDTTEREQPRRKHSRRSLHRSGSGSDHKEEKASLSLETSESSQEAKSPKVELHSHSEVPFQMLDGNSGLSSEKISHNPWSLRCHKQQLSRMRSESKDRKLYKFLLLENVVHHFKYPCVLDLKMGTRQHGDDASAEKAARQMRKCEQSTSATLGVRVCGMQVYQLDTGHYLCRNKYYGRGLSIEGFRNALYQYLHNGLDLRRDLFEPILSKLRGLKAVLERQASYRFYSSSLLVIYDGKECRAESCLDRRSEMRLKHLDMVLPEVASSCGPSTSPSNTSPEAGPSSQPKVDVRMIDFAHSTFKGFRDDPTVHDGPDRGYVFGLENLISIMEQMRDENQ
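ADP-Glo luminescence measures ADP made by human IP6K1 during a 2 h RT reaction with ATP/IP6 (mix at 1.3 mM/130 uM); top library doses 57.5 and 19.1 uM final.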
Large screens that a line does not name were inactive. The list is not random: actives were taken first. Their share in the collection is about 2.8%.

COc1ccc(C(=O)N[C@@H]2CCC[C@@H]2C(=O)NCc2cccc(OC)c2OC)cc1	none
CC(C)C(C#CCN1CCCCC1)(c1ccccc1)c1ccccc1	none (no result: IP6K1 inhibitor)
CC(=O)Nc1cccc(-c2ccc3c(n2)c(=O)ncn3Cc2ccccc2)c1	none
CC(C)=CCC1(CO)CCCN(CC(=O)N2CCCCCC2)C1 (stereo not drawn)	none
CS(=O)(=O)N1CCC2(CC1)CC(CC(=O)O)CCO2 (stereo not drawn)	none
COc1ccc(C2Cn3nnc(-c4nc(-c5ccccc5OC)no4)c3CO2)cc1 (stereo not drawn)	KDM5B inhibitor 28.2µM
COc1ncccc1-c1cc2c(ccn2Cc2ccncc2)c(N2CCOCC2)n1	KDM5B inhibitor 7.9µM
COc1ccc(Cl)cc1-c1ccc2c(n1)CN(CCOc1ccccc1)C(=O)CO2	KDM5B inhibitor inconclusive
COC(=O)c1ccc(/C=C2\Oc3cc(OS(C)(=O)=O)ccc3C2=O)cc1	none (no result: IP6K1 inhibitor)
CCS(=O)(=O)N1CC(=O)N(c2cccc(C)c2C)C(C)(C(=O)NC2CCCCC2)C1 (stereo not drawn)	none
COCCN[C@@H]1C[C@@H]2c3[nH]c4ccccc4c3C[C@@H](C(=O)OC)N2[C@H](c2cccc(OC)c2)C1	KDM5B inhibitor 5.6µM
Cc1noc(-c2cn(C3CCN(C(=O)c4cccc(Cl)c4)C3)nn2)n1 (stereo not drawn)	none
CC(C)C[C@H](CO)NC(=O)C[C@@H]1c2nc(NC(=O)CC(C)(C)C)sc2C[C@@H]2[C@](C)(CO)[C@H](O)CC[C@]21C	none
O=C(Nc1ccc(F)cc1)C1CC(=O)N(c2n[nH]c3cccc(F)c23)C1 (stereo not drawn)	KDM5B inhibitor inconclusive
O=C(Cc1c[nH]c2ncc(-c3ccc(F)cc3)cc12)NCc1cccnc1	KDM5B inhibitor 28µM
CNC(=O)[C@@H]1CN(C(=O)c2cc3cc(OC)ccc3[nH]2)C[C@H]1CO	KDM5B inhibitor 22.4µM
Cc1ccc(S(=O)(=O)N2CCC(C(=O)Nc3nc4c(s3)CCCC4)CC2)cc1C	none (no result: IP6K1 inhibitor)
CN(Cc1ccc(F)cc1)C(=O)Cc1cccc(Cl)c1	none
CC(C)CNC(=O)c1ccc2c(c1)NC(C)(COCC1CC1)CO2 (stereo not drawn)	KDM5B inhibitor 39.8µM
C[C@H]1[C@@H]2[C@H]3OC(=O)[C@@H](C)[C@@H]3CC[C@@]2(C)CC[C@@H]1NC(=O)c1cncnc1	none
CC(C)(Oc1nn(CC2CCOCC2)c2ccccc12)C(=O)NC1CCOCC1	KDM5B inhibitor 35µM
CCCCCCCOc1cc2c(cc1/C(C)=C/c1ccc(C(=O)O)cc1)C(C)(C)CCS2(=O)=O	none (no result: KDM5B inhibitor)
COc1ccc(CN2CCNC(=O)C2CC(=O)N(C)Cc2cccnc2)c(F)c1 (stereo not drawn)	none
Cc1cccc(NC(=O)CCSc2ccc(Cl)cc2)c1	none (no result: IP6K1 inhibitor)
CC(C)c1ccc(NC(=O)C2CCCN(S(=O)(=O)c3cccc4cccnc34)C2)cc1 (stereo not drawn)	KDM5B inhibitor inconclusive
CCc1nc2c(c(-c3ccc(OC)cc3)n1)CCN(Cc1ccc(C(F)(F)F)cc1)CC2	KDM5B inhibitor inconclusive
CN(C)c1cccc(C(=O)NCC2CCN(c3cc(-c4ccc(Cl)cc4)[nH]n3)CC2)c1	KDM5B inhibitor 32µM
COc1ccc(C(=O)N2CCN(C(=O)N3CC4CC(C3)[C@H]3CCCC(=O)N3C4)CC2)cc1 (stereo partly drawn)	none
COc1ccc(-c2ccnc(N[C@H]3CO[C@H]4[C@@H]3OC[C@@H]4NC(=O)Nc3cccc(C#N)c3)n2)cc1	KDM5B inhibitor 25µM
Cc1ccccc1CNC(=O)[C@@H]1OCCN(C2CC2)[C@H]1c1ccccc1	none (no result: KDM5B inhibitor)
Cc1noc(-c2ccc(OC3CN(C(=O)Nc4ccccc4)C3)cc2)n1	none
c1cnc2nc(-c3ccncc3)[nH]c2c1	KDM5B inhibitor 32µM
CCN(CC(=O)NC(=O)Nc1ccccc1)C(C)c1ccc(C#N)cc1 (stereo not drawn)	none (no result: IP6K1 inhibitor)
O=C(NC1CCCCCC1)C1CC(=O)N(c2n[nH]c3cccc(F)c23)C1 (stereo not drawn)	KDM5B inhibitor 32µM
Cc1cccc(CCNC(=O)c2noc(-c3ccc4c(c3)OCO4)n2)c1	KDM5B inhibitor 31.6µM
CC(=O)c1ccc(N2CCN(S(=O)(=O)c3cc(-c4noc(C)n4)ccc3C)CC2)cc1	none
C[S+](=O)([O-])c1ccc(-c2cc3c(ccn3Cc3ccncc3)c(N3CCOCC3)n2)cc1	KDM5B inhibitor 25µM
COc1ccc(C2=C(C)C(=O)N(Cc3ccc(C(=O)Nc4cccc(F)c4)cc3)S2(=O)=O)cc1	KDM5B inhibitor inconclusive
Cc1nc(C2(C)CCN(C(=O)c3ccc(Cc4c(C)noc4C)o3)CC2)no1	none
COc1ccc(C2Cn3nnc(-c4noc(-c5ccccc5OC)n4)c3CO2)cc1 (stereo not drawn)	KDM5B inhibitor inconclusive
COc1ccccc1-c1cnc(Nc2cccc(N[S+](C)(=O)[O-])c2)c2c1CCO2	KDM5B inhibitor 25.1µM
CC(=O)N1C[C@@H]2CCCN3CCC[C@@H]([C@H]23)[C@H]1CCCC(=O)N1CCN(c2ccccc2)CC1	none
COc1cccc(-c2ccc(COc3ccc4c(cnn4CCC(=O)O)c3)cc2)c1F	none
CN(C)c1ccc(CC(=O)N2CCn3nc(Cc4ccccc4)cc3C2)cc1	KDM5B inhibitor inconclusive
C[S+](=O)([O-])N1CCC(Cn2ccc3c(N4CCOCC4)nc(-c4cncnc4)cc32)CC1	KDM5B inhibitor inconclusive
COc1cccc([S+](=O)([O-])N2CCn3c(nn(-c4ccc(F)cc4F)c3=O)C2)c1	KDM5B inhibitor 25µM
COc1ccc(Nc2ccnc(N3CCN(C(=O)c4ccc(Cl)cc4)CC3)n2)cc1	none (no result: KDM5B inhibitor)
Cc1ccc(CN2CCCC(C(=O)N3CCN(c4ccccn4)CC3)CCNC(=O)CC2)s1 (stereo not drawn)	KDM5B inhibitor 28.2µM
CNC(=O)c1cc(C2CC2)nc2c1c(C1CCCN(C(=O)c3ccc(C(F)(F)F)cc3)C1)nn2C (stereo not drawn)	none (no result: KDM5B inhibitor)
O=c1cc(N2CCOCC2)nc2c3ccccc3ccn12	none (no result: KDM5B inhibitor)
O=C(O)C[C@@H]1CCN(C(=O)Nc2cccc(C(F)(F)F)c2)C[C@@H]1CC1=NCCc2cc(F)ccc21	KDM5B inhibitor inconclusive
OCC1CN(c2ncccn2)CC12CCN(Cc1ccco1)CC2 (stereo not drawn)	KDM5B inhibitor 28µM
CN(C)c1cccc(C(=O)NCC2CCN(c3cc(-c4ccc(F)cc4)[nH]n3)CC2)c1	KDM5B inhibitor 20µM
CCOc1ccc(C2CC(=O)NC(NC(=O)c3ccc(C)cc3)=N2)cc1 (stereo not drawn)	none
CC(C)CC(=O)NCCc1ccccn1	none (no result: IP6K1 inhibitor)
COc1ccc(C(=O)NCc2nnc3c(-c4nc(C(C)C)no4)cccn23)cc1	KDM5B inhibitor inconclusive
O=C(c1ccccc1)N1CCCC2(C1)Nc1cccnc1NC2=NC1CCCC1 (stereo not drawn)	KDM5B inhibitor 28.2µM
O=C(c1ccccc1)N1CCCC2(C1)Nc1cccnc1NC2=NCc1ccccc1 (stereo not drawn)	KDM5B inhibitor 28.2µM
COc1cccc(-c2cc3c(=O)n(CCNC(=O)c4ccccn4)ccn3n2)c1	KDM5B inhibitor 31.6µM
O=C(CN1CC(=O)NC1=O)NCc1ccc2[nH]c3c(c2c1)CCCCCC3	KDM5B inhibitor 22.4µM
N#Cc1ccc(CN2CCc3n[nH]c(=O)n3CC2)cc1	KDM5B inhibitor inconclusive
O=C(C1CC1)N1CCC(C(=O)N2CCCC2c2nc3ccncc3[nH]2)CC1 (stereo not drawn)	none (no result: KDM5B inhibitor)
Cn1c(=O)[nH]c(=O)c2c1nc(N1CCN(Cc3cccc(Cl)c3)CC1)n2Cc1ccccc1F	none (no result: IP6K1 inhibitor)
O=C(NCc1cccs1)c1nc(-c2ccc(F)cc2)c2ccccn12	KDM5B inhibitor 28µM
Cc1cc(Cl)ccc1OC(C)C(=O)NN (stereo not drawn)	none (no result: IP6K1 inhibitor)
